Source: the supplement of paper PMC4466140

biological target: AgAbp1; test: SPOT peptide array binding signal intensity (averaged, normalized) (arbitrary units (background-subtracted, floor 0; scale differs between SH3 domains)); higher = stronger binding of the SH3 domain to the peptide
Procedure, shortened: (§1)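 GST-fused SH3 domains from four yeast species were expressed in E. coli BL21(DE3), purified on glutathione Sepharose and incubated at 10 μg/ml overnight at 4°C in TBS-based blocking buffer on cellulose membranes carrying synthetic 15-mer peptides, with cysteines replaced by serines. Bound protein was detected with anti-GST antibody, an HRP anti-mouse secondary and luminol, then imaged and quantified with Genespotter. Binding signal is the normalized, background-subtracted spot intensity averaged over replicates, in arbitrary units that differ between domains.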

Row | Binder | SPOT peptide array binding signal intensity
1 | QLLNPNRRAPRRPLS | 104

biological target: AgBbc1; test: as above
Procedure, shortened: as §1

Row | Binder | SPOT peptide array binding signal intensity
2 | QLLNPNRRAPRRPLS | 451

biological target: AgBem1-D1; test: as above
Procedure, shortened: as §1

Row | Binder | SPOT peptide array binding signal intensity
3 | QLLNPNRRAPRRPLS | 328

biological target: AgBzz1-D1; test: as above
Procedure, shortened: as §1

Row | Binder | SPOT peptide array binding signal intensity
4 | QLLNPNRRAPRRPLS | 59

biological target: AgBzz1-D2; test: as above
Procedure, shortened: as §1

Row | Binder | SPOT peptide array binding signal intensity
5 | QLLNPNRRAPRRPLS | 45

biological target: AgCyk3; test: as above
Procedure, shortened: as §1

Row | Binder | SPOT peptide array binding signal intensity
6 | QLLNPNRRAPRRPLS | 2

biological target: AgFus1; test: as above
Procedure, shortened: as §1

Row | Binder | SPOT peptide array binding signal intensity
7 | QLLNPNRRAPRRPLS | 158

biological target: AgHof1; test: as above
Procedure, shortened: as §1

Row | Binder | SPOT peptide array binding signal intensity
8 | QLLNPNRRAPRRPLS | 89.8

biological target: AgHse1; test: as above
Procedure, shortened: as §1

Row | Binder | SPOT peptide array binding signal intensity
9 | QLLNPNRRAPRRPLS | 144

biological target: AgLsb1; test: as above
Procedure, shortened: as §1

Row | Binder | SPOT peptide array binding signal intensity
10 | QLLNPNRRAPRRPLS | 9.25

biological target: AgLsb4; test: as above
Procedure, shortened: as §1

Row | Binder | SPOT peptide array binding signal intensity
11 | QLLNPNRRAPRRPLS | 25

biological target: AgMyo5; test: as above
Procedure, shortened: as §1

Row | Binder | SPOT peptide array binding signal intensity
12 | QLLNPNRRAPRRPLS | 60.5

biological target: AgNbp2; test: as above
Procedure, shortened: as §1

Row | Binder | SPOT peptide array binding signal intensity
13 | QLLNPNRRAPRRPLS | 4130

biological target: AgRvs167; test: as above
Procedure, shortened: as §1

Row | Binder | SPOT peptide array binding signal intensity
14 | QLLNPNRRAPRRPLS | 2.83

biological target: AgSho1; test: as above
Procedure, shortened: as §1

Row | Binder | SPOT peptide array binding signal intensity
15 | QLLNPNRRAPRRPLS | 7

biological target: AgSla1-D1-D2; test: as above
Procedure, shortened: as §1

Row | Binder | SPOT peptide array binding signal intensity
16 | QLLNPNRRAPRRPLS | 33

biological target: AgSla1-D3; test: as above
Procedure, shortened: as §1

Row | Binder | SPOT peptide array binding signal intensity
17 | QLLNPNRRAPRRPLS | 4

biological target: CaAbp1-D1; test: as above
Procedure, shortened: as §1

Row | Binder | SPOT peptide array binding signal intensity
18 | QLLNPNRRAPRRPLS | 608

biological target: CaAbp1-D2; test: as above
Procedure, shortened: as §1

Row | Binder | SPOT peptide array binding signal intensity
19 | QLLNPNRRAPRRPLS | 495

biological target: CaBbc1; test: as above
Procedure, shortened: as §1

Row | Binder | SPOT peptide array binding signal intensity
20 | QLLNPNRRAPRRPLS | 1450

biological target: CaBem1-D1; test: as above
Procedure, shortened: as §1

Row | Binder | SPOT peptide array binding signal intensity
21 | QLLNPNRRAPRRPLS | 122

biological target: CaBzz1-D1; test: as above
Procedure, shortened: as §1

Row | Binder | SPOT peptide array binding signal intensity
22 | QLLNPNRRAPRRPLS | 220

biological target: CaBzz1-D2; test: as above
Procedure, shortened: as §1

Row | Binder | SPOT peptide array binding signal intensity
23 | QLLNPNRRAPRRPLS | 135

biological target: CaCyk3; test: as above
Procedure, shortened: as §1

Row | Binder | SPOT peptide array binding signal intensity
24 | QLLNPNRRAPRRPLS | 161

biological target: CaFus1; test: as above
Procedure, shortened: as §1

Row | Binder | SPOT peptide array binding signal intensity
25 | QLLNPNRRAPRRPLS | 270

biological target: CaHof1; test: as above
Procedure, shortened: as §1

Row | Binder | SPOT peptide array binding signal intensity
26 | QLLNPNRRAPRRPLS | 0.25

biological target: CaHse1; test: as above
Procedure, shortened: as §1

Row | Binder | SPOT peptide array binding signal intensity
27 | QLLNPNRRAPRRPLS | 13.5

biological target: CaLsb1; test: as above
Procedure, shortened: as §1

Row | Binder | SPOT peptide array binding signal intensity
28 | QLLNPNRRAPRRPLS | 0.25

biological target: CaLsb4; test: as above
Procedure, shortened: as §1

Row | Binder | SPOT peptide array binding signal intensity
29 | QLLNPNRRAPRRPLS | 95.5

biological target: CaMyo5; test: as above
Procedure, shortened: as §1

Row | Binder | SPOT peptide array binding signal intensity
30 | QLLNPNRRAPRRPLS | 6.75

biological target: CaNbp2; test: as above
Procedure, shortened: as §1

Row | Binder | SPOT peptide array binding signal intensity
31 | QLLNPNRRAPRRPLS | 2950

biological target: CaRvs167; test: as above
Procedure, shortened: as §1

Row | Binder | SPOT peptide array binding signal intensity
32 | QLLNPNRRAPRRPLS | 28.8

biological target: CaRvs167-3; test: as above
Procedure, shortened: as §1

Row | Binder | SPOT peptide array binding signal intensity
33 | QLLNPNRRAPRRPLS | 5.25

biological target: CaSho1; test: as above
Procedure, shortened: as §1

Row | Binder | SPOT peptide array binding signal intensity
34 | QLLNPNRRAPRRPLS | 72

biological target: CaSla1-D1-D2; test: as above
Procedure, shortened: as §1

Row | Binder | SPOT peptide array binding signal intensity
35 | QLLNPNRRAPRRPLS | 1270

biological target: CaSla1-D3; test: as above
Procedure, shortened: as §1

Row | Binder | SPOT peptide array binding signal intensity
36 | QLLNPNRRAPRRPLS | 0.25

biological target: ScAbp1; test: as above
Procedure, shortened: as §1

Row | Binder | SPOT peptide array binding signal intensity
37 | QLLNPNRRAPRRPLS | 73

biological target: ScBbc1; test: as above
Procedure, shortened: as §1

Row | Binder | SPOT peptide array binding signal intensity
38 | QLLNPNRRAPRRPLS | 271

biological target: ScBem1-D1; test: as above
Procedure, shortened: as §1

Row | Binder | SPOT peptide array binding signal intensity
39 | QLLNPNRRAPRRPLS | 45

biological target: ScBzz1-D1; test: as above
Procedure, shortened: as §1

Row | Binder | SPOT peptide array binding signal intensity
40 | QLLNPNRRAPRRPLS | 56

biological target: ScBzz1-D2; test: as above
Procedure, shortened: as §1

Row | Binder | SPOT peptide array binding signal intensity
41 | QLLNPNRRAPRRPLS | 30.5

biological target: ScCyk3; test: as above
Procedure, shortened: as §1

Row | Binder | SPOT peptide array binding signal intensity
42 | QLLNPNRRAPRRPLS | 65

biological target: ScFus1; test: as above
Procedure, shortened: as §1

Row | Binder | SPOT peptide array binding signal intensity
43 | QLLNPNRRAPRRPLS | 104

biological target: ScHof1; test: as above
Procedure, shortened: as §1

Row | Binder | SPOT peptide array binding signal intensity
44 | QLLNPNRRAPRRPLS | ≤ 0

biological target: ScHse1; test: as above
Procedure, shortened: as §1

Row | Binder | SPOT peptide array binding signal intensity
45 | QLLNPNRRAPRRPLS | 779

biological target: ScLsb1; test: as above
Procedure, shortened: as §1

Row | Binder | SPOT peptide array binding signal intensity
46 | QLLNPNRRAPRRPLS | 37.2

biological target: ScLsb2; test: as above
Procedure, shortened: as §1

Row | Binder | SPOT peptide array binding signal intensity
47 | QLLNPNRRAPRRPLS | 370

biological target: ScLsb3; test: as above
Procedure, shortened: as §1

Row | Binder | SPOT peptide array binding signal intensity
48 | QLLNPNRRAPRRPLS | 808

biological target: ScLsb4; test: as above
Procedure, shortened: as §1

Row | Binder | SPOT peptide array binding signal intensity
49 | QLLNPNRRAPRRPLS | 31

biological target: ScMyo3; test: as above
Procedure, shortened: as §1

Row | Binder | SPOT peptide array binding signal intensity
50 | QLLNPNRRAPRRPLS | 70.5

biological target: ScMyo5; test: as above
Procedure, shortened: as §1

Row | Binder | SPOT peptide array binding signal intensity
51 | QLLNPNRRAPRRPLS | 122

biological target: ScNbp2; test: as above
Procedure, shortened: as §1

Row | Binder | SPOT peptide array binding signal intensity
52 | QLLNPNRRAPRRPLS | 6040

biological target: ScPex13; test: as above
Procedure, shortened: as §1

Row | Binder | SPOT peptide array binding signal intensity
53 | QLLNPNRRAPRRPLS | 50.5

biological target: ScRvs167; test: as above
Procedure, shortened: as §1

Row | Binder | SPOT peptide array binding signal intensity
54 | QLLNPNRRAPRRPLS | 93.5

biological target: ScSho1; test: as above
Procedure, shortened: as §1

Row | Binder | SPOT peptide array binding signal intensity
55 | QLLNPNRRAPRRPLS | 271

biological target: ScSla1-D1-D2; test: as above
Procedure, shortened: as §1

Row | Binder | SPOT peptide array binding signal intensity
56 | QLLNPNRRAPRRPLS | 247

biological target: ScSla1-D3; test: as above
Procedure, shortened: as §1

Row | Binder | SPOT peptide array binding signal intensity
57 | QLLNPNRRAPRRPLS | 17.2

biological target: SpAbp1-D1; test: as above
Procedure, shortened: as §1

Row | Binder | SPOT peptide array binding signal intensity
58 | QLLNPNRRAPRRPLS | 90

biological target: SpBbc1; test: as above
Procedure, shortened: as §1

Row | Binder | SPOT peptide array binding signal intensity
59 | QLLNPNRRAPRRPLS | 66.5

biological target: SpBzz1-D1; test: as above
Procedure, shortened: as §1

Row | Binder | SPOT peptide array binding signal intensity
60 | QLLNPNRRAPRRPLS | 370

biological target: SpBzz1-D2; test: as above
Procedure, shortened: as §1

Row | Binder | SPOT peptide array binding signal intensity
61 | QLLNPNRRAPRRPLS | 130

biological target: SpCyk3; test: as above
Procedure, shortened: as §1

Row | Binder | SPOT peptide array binding signal intensity
62 | QLLNPNRRAPRRPLS | 6

biological target: SpHof1; test: as above
Procedure, shortened: as §1

Row | Binder | SPOT peptide array binding signal intensity
63 | QLLNPNRRAPRRPLS | 134

biological target: SpHof1-2; test: as above
Procedure, shortened: as §1

Row | Binder | SPOT peptide array binding signal intensity
64 | QLLNPNRRAPRRPLS | 25

biological target: SpHof1-3; test: as above
Procedure, shortened: as §1

Row | Binder | SPOT peptide array binding signal intensity
65 | QLLNPNRRAPRRPLS | 148

biological target: SpHse1; test: as above
Procedure, shortened: as §1

Row | Binder | SPOT peptide array binding signal intensity
66 | QLLNPNRRAPRRPLS | 178

biological target: SpLsb1; test: as above
Procedure, shortened: as §1

Row | Binder | SPOT peptide array binding signal intensity
67 | QLLNPNRRAPRRPLS | 61.5

biological target: SpLsb4; test: as above
Procedure, shortened: as §1

Row | Binder | SPOT peptide array binding signal intensity
68 | QLLNPNRRAPRRPLS | 1750

biological target: SpMyo1; test: as above
Procedure, shortened: as §1

Row | Binder | SPOT peptide array binding signal intensity
69 | QLLNPNRRAPRRPLS | 390

biological target: SpNbp2; test: as above
Procedure, shortened: as §1

Row | Binder | SPOT peptide array binding signal intensity
70 | QLLNPNRRAPRRPLS | 440

biological target: SpPex13; test: as above
Procedure, shortened: as §1

Row | Binder | SPOT peptide array binding signal intensity
71 | QLLNPNRRAPRRPLS | 20

biological target: SpRvs167; test: as above
Procedure, shortened: as §1

Row | Binder | SPOT peptide array binding signal intensity
72 | QLLNPNRRAPRRPLS | 34

biological target: SpSla1-D1-D2; test: as above
Procedure, shortened: as §1

Row | Binder | SPOT peptide array binding signal intensity
73 | QLLNPNRRAPRRPLS | 3

biological target: SpSla1-D3; test: as above
Procedure, shortened: as §1

Row | Binder | SPOT peptide array binding signal intensity
74 | QLLNPNRRAPRRPLS | 2
